Cruzain Triton: inhibitors of Trypanosoma cruzi cruzain with detergent | actives 0.43% (n = 200,000) | Potency, µM, usual class: inhibitors | P25779 | purified cruzain, Z-FR-AMC fluorescence, 0.01% Triton; note: nearly all actives have a fitted effect of over 40% in size
Target sequence (P25779 123-467 limits assumed): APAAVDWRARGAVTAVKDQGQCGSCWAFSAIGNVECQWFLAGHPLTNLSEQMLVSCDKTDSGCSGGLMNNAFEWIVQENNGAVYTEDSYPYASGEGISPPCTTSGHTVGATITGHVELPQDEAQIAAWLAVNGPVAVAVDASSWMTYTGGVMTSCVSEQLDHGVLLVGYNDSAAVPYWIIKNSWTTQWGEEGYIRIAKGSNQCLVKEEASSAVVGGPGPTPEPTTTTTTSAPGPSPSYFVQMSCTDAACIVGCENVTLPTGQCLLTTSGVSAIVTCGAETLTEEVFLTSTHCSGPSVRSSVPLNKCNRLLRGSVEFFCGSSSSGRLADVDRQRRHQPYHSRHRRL
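Sodium acetate buffer (100 mM, pH 5.5) containing 5 mM DTT and 0.01% Triton X-100 hosted 1.5 nM cruzain and test compound for 15 min at room temperature. Cleavage of 2 uM Z-FR-AMC was then tracked by fluorescence.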
Cruzain inh noDet: inhibitors of Trypanosoma cruzi cruzain without detergent; Potency, µM, usual class: inhibitors; AID 1476; purified cruzain, Z-FR-AMC fluorescence, no detergent; actives 2.3% (n = 200,000); note: nearly all actives have a fitted effect of over 40% in size
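Purified cruzain at 1.5 nM, pre-incubated 15 min with compound at room temperature in 100 mM sodium acetate pH 5.5, 5 mM DTT, 0.00005% Triton X-100. Reaction started with 2 uM Z-FR-AMC; AMC fluorescence increase over 60 s gives rate.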
Each line names hits and unclear results; the compound was inactive in the other large screens; ! = not confirmed by another sample. In the library only some 2.4% were active in any assay of this set; here they are far more common. Calls come from the whole dose curve; as a rule, active = well fitted curve in the direction sought with a large enough effect; inconclusive = small, poorly fitted or top-dose-only effect, or another doubt; inactive = no such curve, though single readings can be large; an effect the other way counts as inactive or inconclusive.

Cc1cc(NC(=O)c2cc(-c3ccc(C)s3)nc3ccccc23)no1	none
COc1ccccc1NC(=O)c1c(NC(=O)c2ccco2)sc2c1CCC(C(C)(C)C)C2 (configuration not stated)	none
CC1=CSC2=NC(=O)/C(=C\c3cccn3-c3ccccc3)C(=N)N12	Cruzain inh noDet 13µM
N#Cc1c(NC(NC(=O)c2ccco2)C(=O)c2ccccc2)sc2c1CCCC2 (configuration not stated)	Cruzain inh noDet 25µM
O=C(N/N=C/C(Br)=C/c1ccccc1)c1n[nH]c2c1CCC2	Cruzain inh noDet 15.8µM
O=C(CSc1ccc2ccccc2n1)Nc1nsc(-c2ccc(Cl)cc2)n1	Cruzain inh noDet 31.6µM!
CCn1c(C(=O)NCc2ccccc2Br)cc2oc3ccccc3c21	Cruzain inh noDet inconclusive
COc1ccc(Cn2nnnc2C(c2cccs2)N2CCN(c3ccc([N+](=O)[O-])cc3)CC2)cc1 (configuration not stated)	Cruzain inh noDet 31.6µM
Cc1nn(-c2ccccc2)c(Cl)c1/C=C1/C(=N)N2N=C(C(C)C)SC2=NC1=O	Cruzain inh noDet inconclusive
O=C(NC(=S)Nc1ccc(N2CCOCC2)c(Cl)c1)c1sc2ccccc2c1Cl	Cruzain inh noDet inconclusive
Cc1ccc(NC(=O)c2nnn(Cc3ccccc3)c2N)cc1C	none
CCOC(=O)CSc1nc2sc3c(c2c(=O)n1Cc1ccccc1)CCC(C(C)(C)C)C3 (configuration not stated)	none
O=C1c2ccccc2C(=O)N1CC(=O)N1c2ccccc2Sc2ccc(C(F)(F)F)cc21	Cruzain inh noDet inconclusive
Cc1sc(NC(=O)CSc2nnc(COc3ccc(Cl)cc3)n2C)c(C#N)c1C	Cruzain inh noDet 25µM
O=C(Nc1ccc([N+](=O)[O-])cc1)C1CC1(c1ccccc1)c1ccccc1 (configuration not stated)	none
CCCNc1oc(-c2cccc3ccccc23)nc1C#N	Cruzain Triton inconclusive, Cruzain inh noDet 3.2µM
O=C(C1COc2cc(S(=O)(=O)Nc3ccc(Cl)cc3)ccc2O1)N1CCCC1 (configuration not stated)	none
Clc1ccc(/C=N/Nc2nnc(Cl)c3ccccc23)cc1	Cruzain inh noDet 25µM
O=C(CSc1nc(C2CC2)nc2ccccc12)N1c2ccccc2Sc2ccccc21	Cruzain inh noDet 25µM
Nc1sc2c(c1C(=O)c1ccccc1)CCCC2	none
CCc1ccccc1NCc1nnc2n1CCCCC2	none
Cc1cc(/C=C2/NC(=O)N(Cc3ccccc3F)C2=O)c(C)n1C(C)C	Cruzain inh noDet 25µM
COC(=O)C1=NN(c2ccccc2)C2(S1)SC(C(C)=O)=C(C)N2c1ccccc1 (configuration not stated)	none
COc1cccc(NC(=O)CSc2nc3n[nH]c(C)c3c(=N)n2-c2cccc(OC)c2)c1	Cruzain inh noDet inconclusive
CCOP(=O)(OCC)C(NC(=O)c1ccc(Cl)cc1)=C(Cl)Cl	none
COc1ccccc1-n1c(SCC(=O)Nc2ccc(F)cc2)nc2c(c1=O)SCC2	none
CC1CCN(c2ccc(/C=N/n3nnnc3N)cc2[N+](=O)[O-])CC1	none
O=C1OCCN1C(=O)[C@H]1[C@H](c2ccc([N+](=O)[O-])cc2)C(c2ccccc2)=NN1c1ccccc1	Cruzain inh noDet inconclusive
CC1OC(OC2C(CO)OC(OC3C(CO)OC(O)C(O)C3O)C(O)C2O)C(O)C(O)C1NC1C=C(CO)C(O)C(O)C1O (configuration not stated)	none
CCOC(=O)c1c(/N=C/c2c(O)n(-c3ccc(F)cc3)c(=S)[nH]c2=O)sc2c1CCCC2	none
Cn1cc(C2=C(c3cn(CCCSC(=N)N)c4ccccc34)C(=O)NC2=O)c2ccccc21	Cruzain inh noDet inconclusive
Cc1ccc(NC(=O)c2ccc3nc(Cc4ccccc4)oc3c2)cc1F	Cruzain inh noDet inconclusive
Cc1cccc(OCc2nnc(SCC(=O)N3c4ccccc4Sc4ccc(Cl)cc43)o2)c1	Cruzain inh noDet 13µM
Cc1cc(C)cc(-n2nnnc2SCC(=O)Nc2nc(-c3ccc(Cl)cc3)cs2)c1	Cruzain inh noDet 6.31µM
Cc1sc2c(c1C)CN(C(C)(C)C)CN2C(=O)c1ccccc1	Cruzain inh noDet 25µM
CCn1c(SCc2nc3scc(-c4ccccc4)c3c(=O)[nH]2)nnc1-c1cccs1	none
CSc1cccc(NC(=O)C2CCN(S(=O)(=O)c3ccc4[nH]c5c(c4c3)CCCCC5)CC2)c1	Cruzain inh noDet 12.6µM
Cc1ccc(CC(=O)N/N=C/c2ccc(OC(=O)c3ccc([N+](=O)[O-])cc3)cc2)cc1	Cruzain inh noDet inconclusive
COc1ccccc1Nc1nc(-c2sc(NC(=O)CC(C)C)nc2C)cs1	Cruzain inh noDet inconclusive
CN(Cc1ccccc1)C(=O)C1CCN(S(=O)(=O)c2ccc3nc4c(c(C(=O)O)c3c2)CCCC4)CC1	Cruzain inh noDet inconclusive
NC(=O)c1c(NC(NC(=O)c2ccco2)C(=O)c2ccc(Cl)cc2)sc2c1CCCC2 (configuration not stated)	none
Cc1ccc(NC(=O)c2nc(S(C)(=O)=O)ncc2N(Cc2ccco2)Cc2cccs2)cc1C	Cruzain inh noDet inconclusive
COc1ccccc1CN1CCC(CNS(=O)(=O)c2cc(-c3onc(C)c3C)ccc2OC)CC1	none
COc1ccc(C(=O)N(Cc2ccco2)Cc2ccccc2F)cc1Cl	none
COc1cc(/C=N/N=C(/N)c2nonc2N)cc(Br)c1OCc1cccc(C)c1	none
CCOC(=O)C1=C(c2ccccc2)NC(=S)NC1c1cc([N+](=O)[O-])ccc1OC (configuration not stated)	Cruzain inh noDet 25.1µM
CSc1ccc(/C=C(\NC(=O)c2ccc(C)cc2)C(=O)Nc2cccc(C)c2)cc1	Cruzain inh noDet 7.94µM
CCOC(=O)C1=C(c2ccccc2)NC(=S)NC1c1cccc([N+](=O)[O-])c1 (configuration not stated)	none
O=C(CSc1nc2ccccc2o1)N1c2ccccc2Sc2ccccc21	Cruzain inh noDet inconclusive
COc1ccc(-n2c(=S)[nH]c3cc(C(=O)Nc4cccc(C)c4)ccc3c2=O)cc1	Cruzain inh noDet 13µM
CN(C)c1ncc2nc(-c3cc(F)cc(F)c3)c(=O)n(C3CC3)c2n1	none
CCc1c(CN2CCN(c3ccccc3F)CC2)csc1C	none
COc1ccc(CNC(=O)c2cccn2-c2nnc(N3CCCCC3)s2)c(OC)c1	none
O=C(Cn1c(=O)n(Cc2ccco2)c(=O)c2c3c(sc21)CCCC3)Nc1ccccc1	Cruzain inh noDet 25µM
Cc1noc(C)c1-c1cncnc1NCc1ccccc1	none
Cc1cccc(C2=NN(c3ccccc3)[C@@H](C(=O)N3CCOC3=O)[C@@H]2C)c1	none
Cc1nnc(NC(=O)CSc2ncnc3scc(-c4ccccc4)c23)s1	none
CCOc1ccc(CCNC(=O)Cn2nc(C)n3c(cc4occc43)c2=O)cc1OCC	none
CC(=O)C1=NN(c2ccccc2)C2(S1)S/C(=C\c1ccccc1)C(=O)N2c1ccccc1 (configuration not stated)	Cruzain inh noDet 10µM
COc1ccccc1NC(=O)c1c(NC(=O)c2ccco2)sc2c1CCC2	Cruzain inh noDet 7.9µM
CSc1ccc(/C=C/C(=O)c2ccc(NC(C)=O)cc2)cc1	Cruzain inh noDet inconclusive
Cc1cc([N+](=O)[O-])cc(C)c1OCC(=O)N/N=C/c1ccc(OC(=O)c2ccccc2Br)cc1	Cruzain inh noDet 10µM
COc1ccc(CCNc2oc(/C=C/c3cc(OC)c(OC)c(OC)c3)nc2C#N)cc1OC	none
CCOP(=O)(OCC)C(C#N)=C1SCN(c2ccc(Cl)cc2)CS1	Cruzain inh noDet 13µM
COCCCNc1oc(/C=C/c2cc(OC)c(OC)c(OC)c2)nc1C#N	Cruzain Triton 25µM, Cruzain inh noDet 20µM
O=S(=O)(Nc1nc2ccccc2nc1Nc1ccc2c(c1)OCCO2)c1cccs1	Cruzain inh noDet 25.1µM
Cc1ccc(-n2nnnc2SCC(=O)Nc2nc(-c3ccc(F)cc3)cs2)cc1C	Cruzain inh noDet inconclusive
Cc1cccc(CSc2ncc(Cl)c(C(=O)Nc3sc4c(c3C(N)=O)CCCC4)n2)c1	none
